# The whole screen tested about 420,000 compounds, of which about 50,000 (12%) were called active. Not shown: some 26% with an inconclusive outcome. Calls come from the whole dose curve; as a rule, active = well fitted inhibition curve with a large enough effect; inconclusive = small, poorly fitted or top-dose-only effect; inactive = flat fitted curve, though single readings scatter. The sample as a whole holds a higher share of actives than the screen did.
# Test: qHTS for Inhibitors of human tyrosyl-DNA phosphodiesterase 1 (TDP1): qHTS in cells in presence of CPT; note: nearly all actives have a fitted effect of over 55% in size
# Conditions: chicken DT40 Tdp1-/-;hTDP1 cells + 20 nM CPT, ATP luminescence, 48 h; series mostly up to 46.2 µM; activity change, negative = growth inhibition: at the top concentration
# Method in brief: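 Chicken DT40 Tdp1-/- cells stably complemented with human TDP1 were seeded at 400 cells/well in medium containing 20 nM camptothecin, exposed to pin-transferred compounds, and grown at 37 °C for at least 48 hr. Viability was read as ATP luminescence.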
# % is set by controls: 0 for no effect and ±100 for the full control effect; potency is the fitted concentration of half-maximal effect.
SMILES,"activity change, negative = growth inhibition",Potency
COCCNC(=O)CSc1nc(N)c(NC(=O)c2ccco2)c(=O)[nH]1,3.53% (inactive),–
CCOC(=O)c1cnc2c(C)cc(C)cc2c1Nc1ccc(N2CCOCC2)cc1,–,25.9 µM (active)
Cc1ccc(OCC(=O)OCc2cc(=O)n3nc(C4CC4)sc3n2)cc1,-14.9% (inactive),–
CCOc1cc(NC(=O)c2ccccc2C(=O)O)c(OCC)cc1NC(=O)c1ccccc1F,-11.2% (inactive),–
Clc1ccc2nc(CSc3ccccc3)cn2c1,-4.31% (inactive),–
COc1ccc(NC(=O)C(CC(C)C)NC(=O)C2CCC(C)CC2)cc1 (centres undefined),-10.8% (inactive),–
Cc1ccc(Cl)cc1NC(=O)c1ccccn1,-18.9% (inactive),–
O=C1COc2ccc(C(=O)COC(=O)CCOc3ccccc3)cc2N1,2.06% (inactive),–
Cc1cc(C(=O)Nc2ccccc2N2CCOCC2)c2ccccc2n1,-11.9% (inactive),–
COc1ccc(OCCCC(=O)OC(C)C(=O)Nc2ccccc2[N+](=O)[O-])cc1 (centres undefined),4.09% (inactive),–
COc1ccccc1CCCNC(=O)C1CCC(=O)N(CCN2CCOCC2)C1 (centres undefined),1.18% (inactive),–
COc1cccc(N2CC(C(=O)Nc3c(C)cccc3C)CC2=O)c1 (centres undefined),–,inactive
COC(=O)c1ccc(CSc2nc3cc(Cl)ccc3o2)cc1,-6.06% (inactive),–
CCOC(=O)c1ccc(NC(=O)CSc2ncccn2)cc1,-27.6% (inactive),–
CCC(C)N(C(=O)CSc1nnnn1-c1ccccc1OC)C1CCS(=O)(=O)C1 (centres undefined),-22.6% (inactive),–
CC(C)Cn1cnc2c1c(=O)n(CC(=O)NN)c(=O)n2Cc1ccccc1,-2.23% (inactive),–
O=C(CN1CCN(C(=O)c2cccc(F)c2)CC1)Nc1ccccc1F,0.779% (inactive),–
Cc1ccc(S(=O)(=O)N(C)C)cc1NC(=O)C(C)OC(=O)c1ccc2ccccc2n1 (centres undefined),-5.45% (inactive),–
COc1ccc(CCNC(=O)C(=O)NCc2ccccc2C)cc1OC,10.3% (inactive),–
Cc1cc(NC(=O)CCC2COc3ccccc3O2)no1 (centres undefined),-7.12% (inactive),–
COc1ccc(Cl)cc1C(=O)OCC(=O)NCc1cccs1,-0.547% (inactive),–
CNS(=O)(=O)c1cccc(C(=O)NCC2CCCCC2)c1,-6.28% (inactive),–
Nc1nc(SCC(=O)NN(c2ccccc2)c2ccccc2)n[nH]1,-13.5% (inactive),–
CCOc1ccc(OCc2cccc(C(=O)N(CC)CC)c2)cc1,–,20.6 µM (active)
Nc1nc(SCC(=O)NNc2c(Cl)cc(Cl)cc2Cl)n[nH]1,13.5% (inactive),–
COc1ccccc1C(c1nnnn1CC1CCCO1)N1CCN(c2ccccc2)CC1 (centres undefined),-0.846% (inactive),–
Clc1ccc(-n2nnnc2-c2cnc(-c3ccccn3)nc2-c2cccs2)cc1,–,6.51 µM (active)
CCOc1ccc(C(=O)NCC(=O)N2CCCCCCC2)cc1OCC,4.15% (inactive),–
COc1ccccc1/C=N\Nc1cc(C)nc(-n2nc(C)cc2C)n1,–,6.51 µM (active)

# — PubChem BioAssay AID686979 (National Center for Advancing Translational Sciences (NCATS), 2013)
